Test results reported in publication PMC5540273 (PLoS ONE, 2017).

Experiments:
Conditions in all cases: concentration: 1 μM, replicates: in singlicate; n = 1
[1] = test system: MARK3
[2] = test system: MARK4
[3] = test system: MAST1
[4] = test system: T1, MEK1
T1 construct: gene MAP2K1

[5] = test system: T2, MEK2
T2 construct: gene MAP2K2

[6] = test system: T3, MEK3
T3 construct: gene MAP2K3

[7] = test system: T4, MEK4
T4 construct: gene MAP2K4

[8] = test system: T5, MEK5
T5 construct: gene MAP2K5

[9] = test system: T6, MEK6
T6 construct: gene MAP2K6

[10] = test system: MELK
[11] = test system: MERTK
[12] = test system: MET
[13] = test system: T7, MINK
T7 construct: gene MINK1

[14] = test system: MKK7
[15] = test system: MKNK1
[16] = test system: MKNK2
[17] = test system: T8, MLCK
T8 construct: gene MYLK3

[18] = test system: T9, MLK1
T9 construct: gene MAP3K9

[19] = test system: MLK2
[20] = test system: MLK3
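Further: KINOMEscan kinase panel screen.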

SMILES | %Inh [1] [%] | %Inh [2] [%] | %Inh [3] [%] | %Inh [4] [%] | %Inh [5] [%] | %Inh [6] [%] | %Inh [7] [%] | %Inh [8] [%] | %Inh [9] [%] | %Inh [10] [%] | %Inh [11] [%] | %Inh [12] [%] | %Inh [13] [%] | %Inh [14] [%] | %Inh [15] [%] | %Inh [16] [%] | %Inh [17] [%] | %Inh [18] [%] | %Inh [19] [%] | %Inh [20] [%]
CC(C)(C)c1ccc(-n2cnc3c(N)ncnc32)cc1 [SKF-97263] | 0 | 0 | 0 | 0 | 10 | 0 | 21 | 44 | 0 | 13 | 41 | 0 | 14 | 6 | 0 | 29 | 4 | 2 | 61 | 0
OCCOCCn1ccc2ncnc(Nc3ccc(Oc4cccc(Cl)c4)c(Cl)c3)c21 | 0 | 31 | 0 | 8 | 40 | 0 | 0 | 89 | 0 | 0 | 0 | 0 | 0 | 0 | 0 | 3 | 0 | 0 | 37 | 22
COC(=O)c1c(-c2ccccc2)c2cc(Cl)ccc2c(=O)n1Cc1ccc(S(C)(=O)=O)cc1 | 0 | 0 | 0 | 0 | 29 | 9 | 10 | 0 | 4 | 0 | 8 | 0 | 0 | 0 | 0 | 0 | 0 | 0 | 0 | 4
O=C(NCCCN1CCCC1=O)c1cnc(NCc2cc(Cl)ccc2Cl)nc1NC1CCNCC1 | 0 | 0 | 0 | 0 | 3 | 0 | 0 | 0 | 0 | 0 | 63 | 0 | 0 | 0 | 0 | 0 | 11 | 0 | 0 | 0
CSc1ccc(NC2=C(c3ccccc3Cl)C(=O)NC2=O)cc1 [SB-342411] | 0 | 13 | 0 | 14 | 3 | 0 | 0 | 5 | 76 | 4 | 0 | 0 | 2 | 39 | 100 | 0 | 0 | 9 | 0 | 4
Fc1ccc(-c2ncn(CCCNCc3ccccc3)c2-c2ccncc2)cc1 | 5 | 0 | 28 | 26 | 20 | 30 | 0 | 31 | 17 | 5 | 35 | 0 | 3 | 10 | 28 | 0 | 0 | 4 | 0 | 0
Cc1cc(N2CCC(NS(=O)(=O)c3ccc(F)cc3)CC2)nc(Nc2cccc(C#N)c2)n1.O=C(O)C(F)(F)F [GSK1653537] | 0 | 9 | 0 | 0 | 0 | 0 | 78 | 19 | 62 | 5 | 39 | 0 | 0 | 0 | 7 | 3 | 0 | 12 | 0 | 15
Cc1ccc(C)c(NC(=O)NCCNc2ccnc(Nc3ccc(F)cc3)n2)c1 [GSK1379878] | 0 | 9 | 0 | 0 | 0 | 11 | 0 | 43 | 0 | 4 | 2 | 0 | 0 | 0 | 0 | 0 | 0 | 0 | 0 | 4
Nc1nc(-c2cccnc2)c(-c2ccnc3ccccc23)s1 [GW684083] | 0 | 0 | 22 | 0 | 0 | 0 | 1 | 70 | 0 | 6 | 0 | 0 | 51 | 0 | 1 | 0 | 30 | 0 | 0 | 7
Nc1n[nH]c2nnc(-c3ccccc3)cc12 [SB-517389] | 0 | 0 | 0 | 0 | 0 | 0 | 24 | 38 | 0 | 0 | 13 | 0 | 23 | 0 | 77 | 12 | 86 | 0 | 0 | 0
O=C(Nc1ccccc1F)NC1CCN(c2ccnc(Nc3ccc(F)cc3)n2)C1 (stereo not shown) [GSK1379722] | 0 | 0 | 14 | 0 | 0 | 0 | 25 | 12 | 0 | 0 | 6 | 0 | 0 | 0 | 7 | 23 | 10 | 0 | 0 | 9
